Hits are enriched below; roughly 2.3% of the tested compounds scored in any of these assays.
mIDH1 inhibitor: qHTS for Inhibitors of mutant isocitrate dehydrogenase 1 (IDH1): qHTS; Isocitrate dehydrogenase [NADP] cytoplasmic (Homo sapiens), O75874; IDH1-R132H enzyme, NADPH consumption, diaphorase/resazurin fluorescence; Potency, µM (series often up to 76.6 µM), without a hit: top-dose activity change, negative = inhibition, actives largely listed as inhibitors; actives 0.093% (n = 390,000); AID 602179, 2012; also: potency is read from the fitted curve at half-maximal effect; % is scaled to controls: 0 for no effect and ±100 for the full control effect; nearly all actives have a fitted effect of over 65% in size
Target sequence (O75874 whole entry R132H, stated change not applied): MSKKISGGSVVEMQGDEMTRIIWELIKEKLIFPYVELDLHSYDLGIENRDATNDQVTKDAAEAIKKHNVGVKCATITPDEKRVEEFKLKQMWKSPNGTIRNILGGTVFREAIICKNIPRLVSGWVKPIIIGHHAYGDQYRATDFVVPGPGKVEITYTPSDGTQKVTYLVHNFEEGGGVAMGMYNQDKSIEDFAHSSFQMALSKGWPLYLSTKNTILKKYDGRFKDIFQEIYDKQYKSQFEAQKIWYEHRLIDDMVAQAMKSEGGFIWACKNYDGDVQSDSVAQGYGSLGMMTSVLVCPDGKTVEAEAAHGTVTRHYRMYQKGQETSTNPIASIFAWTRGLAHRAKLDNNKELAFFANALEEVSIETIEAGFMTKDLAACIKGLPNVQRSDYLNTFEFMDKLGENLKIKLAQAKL
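IDH1-R132H (0.5 ug/mL) preincubated 30 min with compound, then NADPH (0.016 mM) and alpha-KG (2 mM) added; 80 min at RT, pH 7.5. Remaining NADPH coupled via diaphorase/resazurin to fluorescence (540/590 nm); concentration-response curves normalized to no-enzyme control.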
Apoferritin bind: qHTS Assay for Identification of Novel General Anesthetics; apoferritin/1-aminoanthracene competitive binding, fluorescence; Ferritin light chain (Equus caballus), P02791; Potency, µM (series often up to 77.5 µM), for the others: at the highest dose activity change, negative = displacement, actives largely listed as inhibitors; AID 485281, 2010; actives 0.074% (n = 350,000); also: potency is read from the fitted curve at half-maximal effect; % is scaled to controls: 0 for no effect and ±100 for the full control effect; nearly all actives have a fitted effect of over 20% in size
Target sequence (P02791 2-175 limits assumed): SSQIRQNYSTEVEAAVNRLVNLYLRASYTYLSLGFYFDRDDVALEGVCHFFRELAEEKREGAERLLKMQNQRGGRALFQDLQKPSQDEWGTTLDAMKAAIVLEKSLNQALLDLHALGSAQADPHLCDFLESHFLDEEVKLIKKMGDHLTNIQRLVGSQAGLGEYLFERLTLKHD
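Horse-spleen apoferritin (10 uM) was mixed with 50% saturated 1-aminoanthracene in PBS, exposed to compounds for 10 min at room temperature, and read for fluorescence (ex 380 nm, em 535 nm). Competitive displacement was fitted with a four-parameter Hill equation.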
Nrf2 inh: Nrf2 qHTS screen for inhibitors. A549 ARE-Fluc reporter, luciferase luminescence, 18-24 h. Potency, µM (titrated, usually from 46 µM), for inactives: at the top dose activity change, negative = inhibition, actives largely listed as inhibitors. actives 2.1% (n = 360,000). AID 504444, 2011; also: potency is read from the fitted curve at half-maximal effect; % is scaled to controls: 0 for no effect and ±100 for the full control effect; nearly all actives have a fitted effect of over 60% in size
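Nrf2 activity is the BugLite luminescence, read 15 min after reagent at room temperature, following CellTiter-Fluor cytotoxicity readout (30 min, 37C). Compound titrations were applied for 18-24 h to 5000 A549 ARE_Fluc cells/well in 5% FBS OPTI-MEM.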
Giardia kill: Small Molecules that selectively kill Giardia lamblia: qHTS; Giardia lamblia trophozoite viability; activity change, % at 7.66 µM, hits read low; actives 0.15% (n = 340,000); AID 540267, 2011; in the data active = activity change below about -80%; inconclusive = between about -30% and that limit;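 also: parasites exposed to compound for two days anaerobically before the ATP read; % is scaled to controls: 0 for no effect and ±100 for the full control effect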
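Each well holds 100 Giardia trophozoites and compound. After two days (48 hrs) at 37 deg C in anaerobic conditions, ATP is quantified by luminescence.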
Nrf2 activator: qHTS of Nrf2 Activators | AREc32 ARE-luciferase reporter (MCF7-derived line), luminescence, 24 h | Potency, µM (titrated, usually from 46.1 µM), without a hit: at the highest dose activation, usual class: activators | actives 0.31% (n = 410,000) | AID 624171, 2012; also: potency is read from the fitted curve at half-maximal effect; % of control where 0% means no effect; nearly all actives have a fitted effect of over 65% in size
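Luciferase luminescence (Steady-Glo, 30 min at room temperature) served as the read-out of ARE activation in AREc32 cells treated with compounds for 24 hr at 37 deg C.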
A549 tox: Nrf2 qHTS screen for inhibitors: counterscreen for cytotoxicity. A549 ARE-Fluc cells, CellTiter-Fluor viability, 18-24 h. Potency, µM (doses to about 46 µM), without a hit: at the highest dose activity change, negative = cytotoxicity, most hits filed as inhibitors. actives 0.16% (n = 390,000). AID 504648, 2011; also: potency is read from the fitted curve at half-maximal effect; % is scaled to controls: 0 for no effect and ±100 for the full control effect
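A549 ARE-Fluc cells in 5% FBS OPTI-MEM, 5000 cells/well, rested 2 h then exposed to compounds in concentration-response for 18-24 h at 37 °C. Viability by CellTiter-Fluor fluorescence (Ex 405/Em 525) after 30 min; luciferase luminescence (BugLite, 15 min, RT) read afterwards.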
* hit, by the source's call; ? = inconclusive; · = no result given; ! = not confirmed by another sample; [ ] = dose if it differs, or a comment. Unless noted, calls follow the shape of the dose curve; as a rule, active = well fitted curve in the direction sought with a large enough effect; inconclusive = small, poorly fitted or top-dose-only effect, or another doubt; inactive = no such curve, though single readings can be large; an effect the other way counts as inactive or inconclusive.

SMILES | mIDH1 inhibitor | Apoferritin bind | Nrf2 inh | Giardia kill | Nrf2 activator | A549 tox
Cc1c(CC(=O)N2CCN(C(=O)C3COc4ccccc4O3)CC2)c(=O)oc2cc(O)ccc12 (stereo unspecified) | -5% | 320% | -6% | -11 | 1% | 2%
CCCC(=O)Nc1cccc(-c2nc3cc(C)c(C)cc3o2)c1C | -15% | -5% | ? | · | 3% | 0%
CCOc1cccc(C2C=C(c3ccc4c(c3)OCO4)NC(c3ccccc3F)N2)c1O (stereo unspecified) | · | · | 3% | ? | · | -1%
O=S(=O)(c1ccccc1)N1CCN(c2nccc(-c3cccs3)n2)CC1 | · | · | -10% | · | · | 4%
N#Cc1c(-c2ccco2)cc(-c2ccccc2)[nH]c1=O | 0% | 104% | -54% | -10 | 2.5µM* | 1%
O=C(Nc1ccc(NC(=S)NC(=O)c2ccccc2Cl)cc1)c1cccc(Cl)c1 | 1% | · | 18µM* | -20 | 5% | 2%
CCCCC(=O)N1C/C=C\C(c2ccc(OC)cc2)N(Cc2ccc(F)cc2)C(=O)C1Cc1ccccc1 (stereo unspecified) | · | 8% | 23µM* | 7 | · | -21%
CC(=O)OC[C@@H]1O[C@@H](O/N=C2/C[C@@H](O)[C@@H](O)[C@@H]3[C@H]4C(=O)N(c5ccc(F)cc5F)C(=O)[C@@H]4CC[C@@H]23)[C@H](OC(C)=O)[C@H](OC(C)=O)[C@@H]1OC(C)=O | · | -4%[15.3 µM] | · | · | · | ·
Cc1ccccc1OCc1n(CC(=O)OC2CC(C)CCC2C(C)C)c2ccccc2[n+]1C (stereo unspecified) | 2% | ? | 18µM*! | -2 | -3% | -13%
O=C(Nc1ccc([N+](=O)[O-])cc1O)Nc1ccccc1Br | · | -19% | · | · | · | ·
Cc1ncc([N+](=O)[O-])n1CCOC(=O)Nc1ccc([N+](=O)[O-])cc1 | -1% | -3% | -5% | -83* | 0% | -5%
COc1ccc(C(=O)C2CCN(C(=O)c3ccc(OC)cc3)CC2)cc1 | 10% | 6% | 23µM* | -4 | 0% | -11%
Clc1ccc(C=Cc2ccccn2)cc1 | 9% | · | ? | 0 | 8.9µM* | 3%
CCCCCCCCCCOC(=O)Cn1c(COc2ccc(OC)cc2)[n+](C)c2ccccc21 | -9% | ? | 21µM* | 8 | -3% | ?
COc1ccc(/C=C/c2ccccc2)cc1C1C2C=CCC(C)C2C(=O)N1Cc1ccccc1 (stereo unspecified) | · | -2% | ? | 1 | · | 12%
Cc1ccnc2c1ccc1ccccc12 | 5% | -16% | 5% | -16 | 1% | 1%
COc1ccc(Cn2c(SCc3ccc(C)cc3)nc3cc(OC)c(OC)cc3c2=N)cc1Cl | -7% | -1% | ? | 5 | 8% | ?
CC(C)CCN(C(=O)Nc1ccc(Cl)c(Cl)c1)C1CCN(C(C)C)CC1 | 13% | ? | · | · | 26% | -1%
CCOCCOC(=O)c1[nH]c2c(c1C)C(=O)CC(c1cc(OC)c(OC)c(OC)c1)C2 (stereo unspecified) | 3% | -5% | 23µM* | -3 | 1% | -8%
COCCNC(=O)c1ccc2c(=O)n(CCc3ccccc3)c(SCC(=O)CC(=O)OC)nc2c1 | 8% | ? | 17% | · | 4% | 13%
COc1ccc(-c2nc(SCC(=O)NC3CCCC3)c(-c3ccc(F)cc3)[nH]2)cc1 | 0% | 3% | 16µM* | · | 5% | -21%
O=C(Nc1cccc2cccnc12)OC(Cl)(Cl)Cl | · | · | ? | 10 | · | -1%
Cc1ccc2c(CN3CCN(Cc4ccc5c(c4)OCO5)CC3)cc(=O)oc2c1C | 2% | -2% | 3% | 5 | 0% | 16%
Cc1sc(NC(=O)c2ccco2)c(C(c2cccnc2)N2CCN(c3ccc(F)cc3)CC2)c1C (stereo unspecified) | -16% | 4% | 15µM* | -15 | -1% | -12%
CCC(=O)N1CCc2cc(Br)cc(S(=O)(=O)N3CCC(C(=O)Nc4cccc(C)c4)CC3)c21 | -1% | 48% | 8.2µM* | · | -1% | -8%
SMILES | mIDH1 inhibitor | Apoferritin bind | Nrf2 inh | Giardia kill | Nrf2 activator | A549 tox
O=C(CCCn1c(=O)c2sccc2n(Cc2ccc(Cl)cc2)c1=O)NCc1ccc2c(c1)OCO2 | 7% | -9% | 4% | · | 5% | 3%
COC(=O)/C=C/c1ccc2c(c1)S(=O)(=O)N(Cc1ccc(OC)cc1)[C@H]2CC(=O)OC | 6% | · | 9% | -1 | 18µM* | -5%
COc1ccc2c(c1)c([C@@H]1[C@H](C)[C@H]3CCCC[C@H]3CN1S(=O)(=O)c1ccc(C)cc1)cn2C | 11% | · | -18% | ? | 1% | 4%
CCOC(=O)N1CCC(N(C(=O)Nc2ccc(Cl)c(Cl)c2)C(C)CC)CC1 (stereo unspecified) | 11% | ? | 15µM* | 9 | 4% | ?
COc1cc(Cl)ccc1OC1(C)CCN(Cc2ccc3ccccc3c2)C1 (stereo unspecified) | · | · | · | · | 8% | ·
Cc1ccc(S(=O)(=O)/N=C2\C=C(Nc3cccc(C(=O)O)c3)C(=O)c3ccccc32)cc1 | 18% | -4% | 4% | 9 | -2% | -8%
CC1Cc2cc(S(=O)(=O)N3CCC(C(=O)Nc4ccccn4)CC3)ccc2N1C(=O)C1CCC1 (stereo unspecified) | 8% | -7% | 15µM* | 4 | 3% | -12%
CC(=O)c1c(C)oc2ccc(N(C(C)=O)S(=O)(=O)c3cccc4cccnc34)cc12 | 6% | 1% | 18µM* | 9 | 0% | -14%
COc1ccc(S(=O)(=O)N2CCN(C(=O)c3cc(-c4ccc(Br)cc4)n[nH]3)CC2)cc1OC | -9% | 3% | 21µM* | -1 | 3% | -13%
COc1ccc(NC(=O)CN(C)S(=O)(=O)c2ccc3[nH]c4c(c3c2)CCCC4)cc1Cl | 0% | -11% | ? | · | 5% | -3%
COc1ccc(OC)c(-c2nnc3n2N=C(c2ccccc2OC)CS3)c1 | · | -23% | -6% | · | · | -2%
COc1ccc(NC(=O)COc2ccccc2Cc2ccccc2)cc1S(N)(=O)=O | -20% | -15% | 13µM* | -2 | 0% | ?
COCCn1c(=NC(=O)c2ccc3c(c2)OCCO3)sc2cc(S(N)(=O)=O)ccc21 | 2% | -12% | 13µM* | 21 | -1% | -14%
O=C(NC(c1ccc(Cl)cc1)c1c(O)ccc2ccccc12)c1ccccc1 (stereo unspecified) | 7% | 2% | 12µM* | 2 | 9% | ?
O=C(NN=C1C2CC3CC(C2)CC1C3)c1ccncc1 | 15% | -8% | 12% | -9 | 0% | -4%
CC(C)S(=O)(=O)N1CCN(c2nc(-c3cccs3)nc3ccccc23)CC1 | · | · | ? | -7 | · | 2%
CCc1ccc(NC(=O)C2CCN(S(=O)(=O)c3ccc4c(c3)CC(C)N4C(C)=O)CC2)cc1 (stereo unspecified) | 0% | -9% | 16µM* | 4 | 2% | -1%
CC[C@]12c3[nH]c4ccc(Cl)cc4c3CCN1C(=O)[C@@H](CC(=O)NCCC1=CCCCC1)C[C@@H]2C(=O)N1CCN(C(=O)c2ccco2)CC1 | ? | · | 16µM* | 12 | 0% | ?

Assay outcomes deposited in PubChem by National Center for Advancing Translational Sciences (NCATS).
